{"source": "PubChem BioAssay (NCI)", "note": "The panel holds about 83,000 compounds, 20% with a hit somewhere; the sample as a whole holds those more often.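 96-well plates, one dose, 48 hours. Percent growth reported; active if below 10.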 Calls of active or inactive are those of the source."}
{"system": "OVCAR-4 ovarian", "test": "NCI-60 one-dose screen, 48 h (100 = growth as untreated, 0 = no growth, -100 = all killed)", "conditions": "10 µM unless noted"}
{"smiles": "N#CC1=C(N)Oc2c(sc3c(F)cccc23)C1c1ccc(Cl)cc1", "note": "(stereo unspecified)", "growth": "62.8% (inactive)"}
{"smiles": "COc1ccccc1CNc1nc(N)nc2[nH]c3ccc(O)cc3c12", "growth": "80.2% (inactive)"}
{"smiles": "CCC(c1ccc(OC)cc1)C(CC)c1ccc(O)c(CN2CCCCC2)c1", "note": "(stereo unspecified)", "growth": "67.1% (inactive)"}
{"smiles": "C/C(=N\\Nc1cc(C)c2cc(C)ccc2n1)c1ccccn1", "growth": "-83.1% (active)"}
{"smiles": "Oc1ccc(Nc2ccccc2)cc1", "growth": "70.5% (inactive)"}
{"smiles": "Nc1c(C(=O)Nc2cccc(Cl)c2)sc2ncc(Cl)cc12", "growth": "-4.92% (active)"}
{"smiles": "COc1ccc(-c2nc3ccccn3c2-c2nc3ccc(Cl)cc3[nH]2)cc1", "growth": "86% (inactive)"}
{"smiles": "CC/C(=N/NC(N)=O)c1ccccc1", "growth": "120% (inactive)"}
{"smiles": "Cc1ccsc1-c1ccc2c(c1)COC2(CCCN(C)C)c1ccc(F)cc1", "note": "(stereo unspecified)", "growth": "54.4% (inactive)"}
{"smiles": "NS(=O)(=O)c1ccc(CCNC(=O)/C=C/c2ccc(Cl)cc2)cc1", "growth": "87.1% (inactive)"}
{"smiles": "Cc1ccc(N(CC(=O)Nc2ccc(S(=O)(=O)N3CCC(N4CCCC4)CC3)cc2)S(=O)(=O)c2ccc(Cl)cc2)cc1", "growth": "49.2% (inactive)"}
{"smiles": "CC1(C)NCCC[C@]2(C)[C@H]3CC[C@@H]4[C@H]5[C@H](C(=O)/C=C/c6ccccn6)CC[C@]5(CO)CC[C@@]4(C)[C@]3(C)CC[C@@H]12", "growth": "35.9% (inactive)"}
{"smiles": "Fc1ccc2nc(-c3cc(-c4ccc5c(c4)OCO5)n[nH]3)[nH]c2c1", "growth": "57.2% (inactive)"}
{"smiles": "O=C(NC(Cc1cn(Cc2ccccc2)cn1)C(=O)O)OCC1c2ccccc2-c2ccccc21", "note": "(stereo unspecified)", "growth": "106% (inactive)"}
{"smiles": "Cc1cc(Cl)nc(N(CCCNc2ccnc3cc(Cl)ccc23)Cc2ccco2)n1", "growth": "32% (inactive)"}
{"smiles": "COc1cc(-c2cc3ncccc3c3nc(OCCN(C)C)c4cccnc4c23)cc(OC)c1OC", "growth": "-43.9% (active)"}
{"smiles": "O=C1CNCCN1", "growth": "108% (inactive)"}
{"smiles": "c1ccc2[nH]c(-c3ccc(Nc4nc(N5CCCCC5)nc(N5CCOCC5)n4)cc3)nc2c1", "growth": "61.2% (inactive)"}
{"smiles": "NC1=NN=C2N(N)C(=O)c3cnn(-c4ccccc4)c3N2c2nc(-c3ccccc3)cc(-c3ccccc3)c21", "growth": "82.8% (inactive)"}
{"system": "SK-OV-3 ovarian", "test": "NCI-60 one-dose screen, 48 h (100 = growth as untreated, 0 = no growth, -100 = all killed)", "conditions": "10 µM unless noted"}
{"smiles": "COc1ccc(-c2n[nH]nc2-c2cc3ccccc3s2)cc1O", "growth": "15.5% (inactive)"}
{"smiles": "Cn1cc(-c2csc(-c3c[nH]c4ccc(F)cc34)n2)c2cccnc21", "growth": "64.6% (inactive)"}
{"smiles": "Nc1c(C(=O)Nc2cccc(Br)c2)sc2nc3c(cc12)C(=O)CCC3", "growth": "5.74% (active)"}
{"smiles": "COc1cc(/C=N/Nc2ncnc3c2c(C)nn3-c2ccc(F)cc2)ccc1O", "growth": "99.2% (inactive)"}
{"smiles": "Nc1ccccc1NC(=O)c1ccc(CN2CCC/C(=C\\c3ccccn3)C2=O)cc1", "growth": "48.2% (inactive)"}
{"smiles": "N#CC1=C(N)Oc2ccc3ccccc3c2C1c1ccccc1", "note": "(stereo unspecified)", "growth": "47.2% (inactive)"}
{"smiles": "Cc1csc(-c2ccc3c(c2)COC3(CCCN(C)C)c2ccc(F)cc2)c1", "note": "(stereo unspecified)", "growth": "-22.4% (active)"}
{"smiles": "O=C(O)c1cccc2c1Cc1cc([N+](=O)[O-])ccc1-2", "growth": "107% (inactive)"}
{"smiles": "COc1ccc(C2C(C#N)=C(N)Oc3c2sc2c(F)cccc32)cc1", "note": "(stereo unspecified)", "growth": "20.7% (inactive)"}
{"smiles": "CCCCCCCCNc1cccc2c1C(=O)c1ccccc1C2=O", "growth": "108% (inactive)"}
{"smiles": "CC1(C)CC[C@]2(CO)CC[C@]3(C)C(=CC[C@@H]4[C@@]5(C)CC[C@H](NCO)C(C)(C)[C@@H]5CC[C@]43C)[C@@H]2C1", "growth": "70.8% (inactive)"}
{"smiles": "CNC(=O)c1cc(Oc2ccc3nc(NC(=O)Nc4ccc(Cl)cc4)sc3c2)ccn1", "growth": "82% (inactive)"}
{"smiles": "O=C(c1ccccc1)C(CN1CCOCC1)c1ccccc1", "note": "(stereo unspecified)", "growth": "91.6% (inactive)"}
{"smiles": "NCCn1cc(-c2nc(-c3c[nH]c4ncccc34)cs2)c2ccccc21", "growth": "82.2% (inactive)"}
{"smiles": "COc1cc(-c2cc(-c3nc4cc(Cl)c(Cl)cc4[nH]3)[nH]n2)cc(OC)c1OC", "growth": "104% (inactive)"}
{"smiles": "C=CC(=O)N[C@H](Cc1ccc(-c2cc(Cl)cc(Cl)c2)cc1)[C@H](O)[C@@H](O)C(=O)O", "growth": "78.6% (inactive)"}
{"smiles": "N#CC1=C(N)Oc2c(sc3c(F)cccc23)C1c1ccc(Cl)cc1", "note": "(stereo unspecified)", "growth": "31% (inactive)"}
{"smiles": "COc1ccccc1CNc1nc(N)nc2[nH]c3ccc(O)cc3c12", "growth": "73.4% (inactive)"}
{"smiles": "CCC(c1ccc(OC)cc1)C(CC)c1ccc(O)c(CN2CCCCC2)c1", "note": "(stereo unspecified)", "growth": "84.9% (inactive)"}
{"smiles": "C/C(=N\\Nc1cc(C)c2cc(C)ccc2n1)c1ccccn1", "growth": "25.4% (inactive)"}
{"smiles": "Cn1cc(-c2csc(-c3c[nH]c4ccccc34)n2)c2cccnc21", "growth": "28.9% (inactive)"}
{"smiles": "Oc1ccc(Nc2ccccc2)cc1", "growth": "97.9% (inactive)"}
{"smiles": "Nc1c(C(=O)Nc2cccc(Cl)c2)sc2ncc(Cl)cc12", "growth": "81% (inactive)"}
{"smiles": "C(=C\\c1c[nH]c2ccccc12)/c1ccc2ccccc2n1", "growth": "89.5% (inactive)"}
{"smiles": "COc1ccc(-c2nc3ccccn3c2-c2nc3ccc(Cl)cc3[nH]2)cc1", "growth": "107% (inactive)"}
{"smiles": "CC/C(=N/NC(N)=O)c1ccccc1", "growth": "116% (inactive)"}
{"smiles": "Cc1ccsc1-c1ccc2c(c1)COC2(CCCN(C)C)c1ccc(F)cc1", "note": "(stereo unspecified)", "growth": "79.1% (inactive)"}
{"smiles": "NS(=O)(=O)c1ccc(CCNC(=O)/C=C/c2ccc(Cl)cc2)cc1", "growth": "105% (inactive)"}
{"smiles": "Cc1ccc(N(CC(=O)Nc2ccc(S(=O)(=O)N3CCC(N4CCCC4)CC3)cc2)S(=O)(=O)c2ccc(Cl)cc2)cc1", "growth": "96.9% (inactive)"}
{"smiles": "CC1(C)NCCC[C@]2(C)[C@H]3CC[C@@H]4[C@H]5[C@H](C(=O)/C=C/c6ccccn6)CC[C@]5(CO)CC[C@@]4(C)[C@]3(C)CC[C@@H]12", "growth": "82.2% (inactive)"}
{"smiles": "Fc1ccc2nc(-c3cc(-c4ccc5c(c4)OCO5)n[nH]3)[nH]c2c1", "growth": "70.3% (inactive)"}
{"smiles": "O=C(NC(Cc1cn(Cc2ccccc2)cn1)C(=O)O)OCC1c2ccccc2-c2ccccc21", "note": "(stereo unspecified)", "growth": "109% (inactive)"}
{"smiles": "Cc1cc(Cl)nc(N(CCCNc2ccnc3cc(Cl)ccc23)Cc2ccco2)n1", "growth": "40.8% (inactive)"}
{"smiles": "COc1cc(-c2cc3ncccc3c3nc(OCCN(C)C)c4cccnc4c23)cc(OC)c1OC", "growth": "-10.8% (active)"}
{"smiles": "O=C1CNCCN1", "growth": "112% (inactive)"}
{"smiles": "c1ccc2[nH]c(-c3ccc(Nc4nc(N5CCCCC5)nc(N5CCOCC5)n4)cc3)nc2c1", "growth": "22.5% (inactive)"}
{"smiles": "NC1=NN=C2N(N)C(=O)c3cnn(-c4ccccc4)c3N2c2nc(-c3ccccc3)cc(-c3ccccc3)c21", "growth": "93.2% (inactive)"}
